# PubChem BioAssay (NCATS)
# “And” between values parts separate entries of the source, which are not always exact repeats. Equal entries are not always repeated. Values without a mark were called inactive. Inconclusive results are not listed. The source made the active and inactive calls. Unless noted, the call rests on the fitted dose curve; in most records, active means well fitted inhibition curve with a large enough effect; inconclusive means small, poorly fitted or top-dose-only effect; inactive means flat fitted curve, though single readings scatter.
# What was measured:
# [1] = Drug repurposing screens with cells derived from glioblastoma tumor samples (AID 1345199); settings: GBM patient neurospheres viability, ATP luminescence, 48 h; further: nearly all actives have a fitted effect of over 40% in size; further: potency means the concentration at half of the fitted maximal effect; on activity, negative = cell killing: on the % scale 0 is the no-effect control and ±100 the full control effect
# Procedure, shortened: (§1)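 Four patient lines of CD133+ GBM neurospheres were screened at several concentrations; hits were retested in those lines plus three slower-growing GBM lines, using 48-hour treatment and ATP-based viability.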
# [2] = tested on: astro; assay: as above; settings: viability, ATP luminescence, 48 h; series mostly up to 45.9 µM
# Procedure, shortened: as §1
# [3] = qHTS assay for small molecule activators of the human pregnane X receptor (PXR) signaling pathway (AID 720659; call rule not given here; further: 0% is about no effect); settings: DPX-2 HepG2 CYP3A4-luciferase, 24 h; series mostly up to 92.3 µM
# [4] = biological target: Nuclear receptor subfamily 1 group I member 2 (Rattus norvegicus) (UniProt Q9R1A7); assay: qHTS assay for small molecule activators of the rat pregnane X receptor (rPXR) signaling pathway (AID 651751; call rule not given here; further: 0% is about no effect); settings: rPXR reporter cells, luciferase (One-Glo), 24 h
# [5] = at 20 µM (top of the series), tumour line C
# [6] = at 21.2 µM (top of the series), tumour line B
# [7] = at 21.2 µM (top of the series), tumour line D
# [8] = at 45.9 µM (top of the series), tumour line D
# [9] = at 46.1 µM (top of the series), tumour line C
# [10] = at 45.9 µM (top of the series), tumour line B
# [11] = at 46 µM (top of the series), tumour line A
# [12] = at 21.3 µM (top of the series), tumour line A
# Chain of Nuclear receptor subfamily 1 group I member 2 (Rattus norvegicus) (Q9R1A7 whole entry, looked up): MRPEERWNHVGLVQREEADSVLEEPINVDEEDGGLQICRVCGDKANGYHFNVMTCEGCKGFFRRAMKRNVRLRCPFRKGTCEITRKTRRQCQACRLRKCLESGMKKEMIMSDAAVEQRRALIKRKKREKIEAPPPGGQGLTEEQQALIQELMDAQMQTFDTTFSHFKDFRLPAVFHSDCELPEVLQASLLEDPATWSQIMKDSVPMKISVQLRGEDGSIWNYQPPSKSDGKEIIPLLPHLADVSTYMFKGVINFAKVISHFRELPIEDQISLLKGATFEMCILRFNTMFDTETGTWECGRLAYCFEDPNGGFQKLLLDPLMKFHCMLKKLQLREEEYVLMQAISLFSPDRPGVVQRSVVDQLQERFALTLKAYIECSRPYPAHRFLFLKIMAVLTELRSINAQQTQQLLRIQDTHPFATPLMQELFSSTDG
smiles,measurement,setting,value
CC(C)NCC1CCc2cc(CO)c([N+](=O)[O-])cc2N1 (stereo not drawn),"activity, negative = cell killing",[1]; [5],-4.59%
same,"activity, negative = cell killing",[1]; [6],-15%
same,"activity, negative = cell killing",[1]; [7],-4.44%
O=S(=O)(O)c1ccc2c(N=Nc3ccc(S(=O)(=O)O)c4ccccc34)c(O)c(S(=O)(=O)O)cc2c1,"activity, negative = cell killing",[1]; [8],-24.2%
same,"activity, negative = cell killing",[1]; [9],-9.01%
CCCCC(C)(O)C/C=C/[C@H]1[C@H](O)CC(=O)[C@@H]1CCCCCCC(=O)OC (stereo partly drawn),"activity, negative = cell killing",[1]; [10],-29.2%
same,"activity, negative = cell killing",[1]; [8],-0.625%
same,"activity, negative = cell killing",[1]; [9],7.24%
same,Potency,[2],inactive
CC1(C)C(C=C(Cl)Cl)C1C(=O)OCc1cccc(Oc2ccccc2)c1 (stereo not drawn),"activity, negative = cell killing",[1]; [10],-14.8%
same,"activity, negative = cell killing",[1]; [8],-15.5%
same,"activity, negative = cell killing",[1]; [9],6.86%
same,Potency,[2],inactive
CCOC(C)=O,"activity, negative = cell killing",[1]; [10],-6.99%
same,"activity, negative = cell killing",[1]; [8],-8.33%
same,"activity, negative = cell killing",[1]; [11],-18.3%
same,"activity, negative = cell killing",[1]; [9],2.8%
same,outcome,[3],inactive
CC(=O)Oc1c(C)cc(OCC(O)CNC(C)C)c(C)c1C (stereo not drawn),"activity, negative = cell killing",[1]; [10],-11.9%
same,"activity, negative = cell killing",[1]; [8],5.15%
same,"activity, negative = cell killing",[1]; [9],13.3%
same,Potency,[2],inactive
IC(I)I,"activity, negative = cell killing",[1]; [10],-9.98%
same,"activity, negative = cell killing",[1]; [8],-13.1%
same,"activity, negative = cell killing",[1]; [11],-9.65%
same,"activity, negative = cell killing",[1]; [9],2.5%
same,Potency,[2],inactive
same,max response,[4],0.127% and 1.54%
same,outcome,[3],inactive
O=C(O)c1cc(O)c2c(c1)[O][Bi][O]2,"activity, negative = cell killing",[1]; [10],-11.9%
same,"activity, negative = cell killing",[1]; [8],-5.77%
same,"activity, negative = cell killing",[1]; [11],-19.4%
same,"activity, negative = cell killing",[1]; [9],3.44%
same,Potency,[2],inactive
CCCCCCCCCCCCCCCC(=O)OCC(COC(=O)CCCCCCCCCCCCCCC)OC(=O)CCCCCCCCCCCCCCC,"activity, negative = cell killing",[1]; [10],-15.6%
same,"activity, negative = cell killing",[1]; [8],-3.31%
same,"activity, negative = cell killing",[1]; [11],-22.2%
same,"activity, negative = cell killing",[1]; [9],-9%
same,Potency,[2],inactive
COC(=O)[C@H]1[C@H]2C[C@@H]3c4[nH]c5ccccc5c4CCN3C[C@H]2C[C@@H](OC(=O)c2cc(OC)c(OC)c(OC)c2)[C@@H]1OC,"activity, negative = cell killing",[1]; [10],-12.2%
same,"activity, negative = cell killing",[1]; [9],-12.2%
same,Potency,[1]; tumour line A,12.6 µM (active)
same,Potency,[2],inactive
C#CCOc1ccc2c(C)cc(=O)oc2c1,"activity, negative = cell killing",[1]; [10],-16.6%
same,"activity, negative = cell killing",[1]; [8],-17.5%
same,"activity, negative = cell killing",[1]; [9],-16.5%
same,Potency,[2],inactive
CO[C@H]1C[C@H](O[C@H]2[C@H](C)[C@@H](O[C@@H]3O[C@H](C)C[C@H](N(C)C)[C@H]3OC(C)=O)[C@@H](C)C[C@]3(CO3)C(=O)[C@H](C)[C@@H](OC(C)=O)[C@@H](C)[C@@H](C)OC(=O)[C@@H]2C)O[C@@H](C)[C@@H]1OC(C)=O,"activity, negative = cell killing",[1]; [5],-16.4%
same,"activity, negative = cell killing",[1]; [6],-6.68%
same,"activity, negative = cell killing",[1]; [7],-16.6%
same,"activity, negative = cell killing",[1]; [12],-20.4%
same,Potency,[2],inactive
CCCC(=O)Nc1ncnc2c1ncn2[C@@H]1O[C@@H]2COP(=O)(O)O[C@H]2[C@H]1OC(=O)CCC,"activity, negative = cell killing",[1]; [10],-14.5%
same,"activity, negative = cell killing",[1]; [8],-5%
same,"activity, negative = cell killing",[1]; [11],-18.2%
same,"activity, negative = cell killing",[1]; [9],-13.8%
same,Potency,[2],inactive
O=C(O)CN(CCN(CC(=O)O)CC(=O)O)CC(=O)O,"activity, negative = cell killing",[1]; [10],-9.39%
same,"activity, negative = cell killing",[1]; [8],-15%
same,"activity, negative = cell killing",[1]; [11],-14.7%
same,"activity, negative = cell killing",[1]; [9],-16.4%
same,Potency,[2],inactive
same,max response,[4],0.191% and 7.12%
C[C@]12O[C@H](C[C@]1(O)CO)n1c3ccccc3c3c4c(c5c6ccccc6n2c5c31)CNC4=O,"activity, negative = cell killing",[1]; [9],-97.6%
same,Potency,[1]; tumour line A,7.08 µM (active)
same,Potency,[1]; tumour line B,4.47 µM (active)
same,Potency,[1]; tumour line D,3.16 µM (active)
same,Potency,[2],447 nM (active)
CN(C)CC/C=C1/c2ccccc2CSc2ccccc21,"activity, negative = cell killing",[1]; [5],-1.3%
same,"activity, negative = cell killing",[1]; [6],-26.2%
same,Potency,[1]; tumour line A,12.6 µM (active)
same,Potency,[1]; tumour line D,12.6 µM (active)
same,Potency,[2],inactive
CC(C)(C)C(=O)OCOC(=O)[C@@H]1N2C(=O)[C@@H](N=CN3CCCCCC3)[C@H]2SC1(C)C,"activity, negative = cell killing",[1]; [5],-7.48%
same,"activity, negative = cell killing",[1]; [6],-4.41%
same,"activity, negative = cell killing",[1]; [7],17.4%
same,"activity, negative = cell killing",[1]; [12],-13.2%
same,Potency,[2],inactive
Nc1ncnc2c1ncn2[C@@H]1O[C@H](COP(=O)(O)OP(=O)(O)OP(=O)(O)O)[C@@H](O)[C@H]1O,"activity, negative = cell killing",[1]; [10],15.4%
same,"activity, negative = cell killing",[1]; [8],-9.21%
same,"activity, negative = cell killing",[1]; [11],-1.48%
same,"activity, negative = cell killing",[1]; [9],38.9%
same,Potency,[2],inactive
